Source: PubChem BioAssay (NCATS)
Inconclusive results are not listed. A call without a number means that no potency is given here. Values without a mark were called inactive. Active and inactive are the calls of the source. Calls come from the whole dose curve; as a rule, active = well fitted cell-killing curve with a large enough effect; inconclusive = small, poorly fitted or top-dose-only effect, or effect the other way; inactive = no such curve, though single readings can be large or run the other way.

Legend:
[1] = Quantitative High-Throughput drug screen in 47 multiple myeloma cell lines against the NCATS MIPE library collection: LP1_DSMZ cell viability assay (AID 1918982); note: nearly all actives have a fitted effect of over 35% in size
Method in brief: (§1)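 500 cells/well per myeloma line exposed to pinned MIPE 4.0 compounds for 48 h at 37 °C, 5% CO2. Viability read as ATP by CellTiter-Glo luminescence, normalised to DMSO-only (100%) and media-only (0%) wells.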

[2] = Quantitative High-Throughput drug screen in 47 multiple myeloma cell lines against the NCATS MIPE library collection: KMS28PE_JCRB cell viability assay (AID 1918983); note: nearly all actives have a fitted effect of over 35% in size
Method in brief: as §1

[3] = Quantitative High-Throughput drug screen in 47 multiple myeloma cell lines against the NCATS MIPE library collection: KMS34_JCRB cell viability assay (AID 1918985); note: nearly all actives have a fitted effect of over 40% in size
Method in brief: as §1

[4] = Quantitative High-Throughput drug screen in 47 multiple myeloma cell lines against the NCATS MIPE library collection: OPM1_PLB cell viability assay (AID 1918989); note: nearly all actives have a fitted effect of over 40% in size
Method in brief: as §1

[5] = Quantitative High-Throughput drug screen in 47 multiple myeloma cell lines against the NCATS MIPE library collection: U266_ATCC cell viability assay (AID 1919864); note: nearly all actives have a fitted effect of over 35% in size
Method in brief: as §1

[6] = Quantitative High-Throughput drug screen in 47 multiple myeloma cell lines against the NCATS MIPE library collection: XG6_PLB cell viability assay (AID 1919865); note: nearly all actives have a fitted effect of over 40% in size
Method in brief: as §1

[7] = Quantitative High-Throughput drug screen in 47 multiple myeloma cell lines against the NCATS MIPE library collection: XG1_PLB cell viability assay (AID 1919866); note: nearly all actives have a fitted effect of over 35% in size
Method in brief: as §1

[8] = Quantitative High-Throughput drug screen in 47 multiple myeloma cell lines against the NCATS MIPE library collection: VP6_DJ cell viability assay (AID 1919867); note: nearly all actives have a fitted effect of over 40% in size
Method in brief: as §1

[9] = Quantitative High-Throughput drug screen in 47 multiple myeloma cell lines against the NCATS MIPE library collection: PE2_PLB cell viability assay (AID 1919869); note: nearly all actives have a fitted effect of over 35% in size
Method in brief: as §1

[10] = Quantitative High-Throughput drug screen in 47 multiple myeloma cell lines against the NCATS MIPE library collection: OPM2_DSMZ cell viability assay (AID 1919872); note: nearly all actives have a fitted effect of over 30% in size
Method in brief: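 Approved and investigational drugs from MIPE 4.0 were added by pin tool to 500 cells per well. After 48 hours at 37C, ATP-based CellTiter-Glo luminescence indicated remaining viability.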

[11] = Quantitative High-Throughput drug screen in 47 multiple myeloma cell lines against the NCATS MIPE library collection: KMS11_JCRBsus cell viability assay (AID 1919873); note: nearly all actives have a fitted effect of over 50% in size
Method in brief: as §1

[12] = Quantitative High-Throughput drug screen in 47 multiple myeloma cell lines against the NCATS MIPE library collection: KMS28BM_JCRB cell viability assay (AID 1919874); note: nearly all actives have a fitted effect of over 35% in size
Method in brief: as §1

[13] = Quantitative High-Throughput drug screen in 47 multiple myeloma cell lines against the NCATS MIPE library collection: L363_DSMZ cell viability assay (AID 1918984); note: nearly all actives have a fitted effect of over 40% in size
Method in brief: as §1

[14] = Quantitative High-Throughput drug screen in 47 multiple myeloma cell lines against the NCATS MIPE library collection: OCIMY7_PLB cell viability assay (AID 1918987); note: nearly all actives have a fitted effect of over 65% in size
Method in brief: as §1

[15] = Quantitative High-Throughput drug screen in 47 multiple myeloma cell lines against the NCATS MIPE library collection: OCIMY5_PLB cell viability assay (AID 1918988); note: nearly all actives have a fitted effect of over 65% in size
Method in brief: as §1

[16] = Quantitative High-Throughput drug screen in 47 multiple myeloma cell lines against the NCATS MIPE library collection: SKMM1_PLB cell viability assay (AID 1919863); settings: SKMM1 myeloma viability, CellTiter-Glo ATP, 48 h; viability: stronger effect = lower value; note: nearly all actives have a fitted effect of over 35% in size; for viability: series mostly up to about 46 µM
Method in brief: as §1

[17] = Quantitative High-Throughput drug screen in 47 multiple myeloma cell lines against the NCATS MIPE library collection: PCM6_Riken cell viability assay (AID 1919870); note: nearly all actives have a fitted effect of over 30% in size
Method in brief: as §1

[18] = Quantitative High-Throughput drug screen in 47 multiple myeloma cell lines against the NCATS MIPE library collection: RPMI8226_ATCC cell viability assay (AID 1919871); note: nearly all actives have a fitted effect of over 30% in size
Method in brief: as §1
Potency is the fitted concentration of half-maximal effect.

Structure (SMILES)	Potency [1]	Potency [2]	Potency [3]	Potency [4]	Potency [5]	Potency [6]	Potency [7]	Potency [8]	Potency [9]	Potency [10]	Potency [11]	Potency [12]	Potency [13]	Potency [14]	Potency [15]	Potency [16]	Potency [17]	Potency [18]	viability [16] [%]
C#CC1(O)CCC2C3CCC4=CC(=O)CCC4(C)C3CCC21C (configuration not stated)	inactive	20.9 µM (active)	inactive	inactive	inactive	inactive	inactive	inactive	inactive	inactive	inactive	18.7 µM (active)	–	–	–	–	–	–	–
CCN1CCN(C(=O)Cc2ccc(Nc3ncc(F)c(Nc4ccc(C(=O)Nc5ccccc5Cl)cc4)n3)cc2)CC1	8.33 µM (active)	14.8 µM (active)	4.18 µM (active)	5.26 µM (active)	7.43 µM (active)	0.743 µM (active)	1.18 µM (active)	2.64 µM (active)	7.43 µM (active)	6.62 µM (active)	0.743 µM (active)	1.87 µM (active)	1.87 µM (active)	0.526 µM (active)	2.64 µM (active)	9.35 µM (active)	2.96 µM (active)	18.7 µM (active)	–
O=C(N[C@H]1CN2CCC1CC2)c1ccc(Cl)cc1	inactive	inactive	inactive	inactive	4.18 µM (active)	8.33 µM (active)	6.62 µM (active)	7.43 µM (active)	–	inactive	–	inactive	–	–	–	–	8.33 µM (active)	inactive	–
CC[C@@]1(O)C(=O)OCc2c1cc1n(c2=O)Cc2cc3ccccc3nc2-1	0.59 µM (active)	0.166 µM (active)	0.209 µM (active)	0.833 µM (active)	0.332 µM (active)	0.0148 µM (active)	0.0332 µM (active)	0.166 µM (active)	0.209 µM (active)	0.743 µM (active)	0.418 µM (active)	0.105 µM (active)	0.296 µM (active)	0.001 µM (active)	–	–	0.372 µM (active)	0.743 µM (active)	–
CCC(=O)OC1CCC2C3CCC4=CC(=O)CC[C@@]4(C)C3CC[C@]12C (some centres not stated)	inactive	inactive	inactive	inactive	–	–	inactive	–	–	inactive	inactive	inactive	inactive	16.6 µM (active)	–	–	inactive	–	–
COc1cc2cc(c1Cl)N(C)C(=O)C[C@H](OC(=O)C(C)C)[C@]1(C)O[C@H]1[C@H](C)[C@@H]1C[C@@](O)(NC(=O)O1)[C@H](OC)C=CC=C(C)C2	inactive	inactive	inactive	inactive	inactive	inactive	inactive	–	inactive	inactive	inactive	inactive	inactive	inactive	inactive	–	inactive	inactive	–
C=C1C[C@H]2[C@H]3CCC(=O)[C@@]3(C)CC[C@@H]2[C@@]2(C)C=CC(=O)C=C12	inactive	–	–	–	20.9 µM (active)	–	–	–	–	inactive	–	inactive	–	9.35 µM (active)	–	–	–	18.7 µM (active)	–
CCCCCC[C@H]1C(=O)O[C@H](C)[C@H](NC(=O)c2cccc(NC=O)c2O)C(=O)O[C@@H](C)[C@@H]1OC(=O)CC(C)C	0.059 µM (active)	0.372 µM (active)	–	0.148 µM (active)	0.372 µM (active)	0.105 µM (active)	0.0235 µM (active)	0.0469 µM (active)	0.209 µM (active)	–	0.0743 µM (active)	0.209 µM (active)	–	0.187 µM (active)	–	–	0.0526 µM (active)	1.05 µM (active)	–
O=C(O)CNC(=O)c1c(O)c2ccccc2n(Cc2ccccc2)c1=O	inactive	–	inactive	inactive	–	inactive	inactive	–	inactive	–	inactive	inactive	inactive	–	inactive	–	inactive	–	–
CC(=CCCC1=CCC(C2=CC(=O)OC2O)OC1O)CCC1=C(C)CCCC1(C)C (configuration not stated)	inactive	–	–	11.8 µM (active)	18.7 µM (active)	16.6 µM (active)	–	4.18 µM (active)	inactive	inactive	–	2.64 µM (active)	2.35 µM (active)	–	–	–	–	0.0118 µM (active)	104
COc1cccc2c1[C@]13CCN(CC4CC4)[C@H](C2)[C@]1(OC)CCC(=O)C3	inactive	inactive	–	inactive	inactive	inactive	inactive	20.9 µM (active)	inactive	inactive	inactive	inactive	–	inactive	inactive	–	inactive	–	–
Cc1c(N)nc([C@H](CC(N)=O)NC[C@@H](N)C(N)=O)nc1C(=O)N[C@H](C(=O)N[C@@H](C)[C@H](O)[C@@H](C)C(=O)N[C@@H](C(=O)NCCc1nc(-c2nc(C(=O)NCCC[S+](C)C)cs2)cs1)[C@@H](C)O)C(O[C@H]1O[C@H](CO)[C@H](O)[C@@H](O)[C@@H]1O[C@H]1O[C@H](CO)[C@@H](O)[C@H](OC(N)=O)[C@H]1O)c1cnc[nH]1 (some centres not stated)	inactive	inactive	0.264 µM (active)	–	–	0.59 µM (active)	0.209 µM (active)	16.6 µM (active)	–	2.35 µM (active)	inactive	7.43 µM (active)	–	–	–	–	inactive	inactive	89.3
